According to PubChem BioAssay (EPA / NIEHS):
“And” between values parts separate entries of the source, which are not always exact repeats. Identical values can stand only once. Inconclusive results are not listed. A structure can be active in one record and inactive in another. The source made the active and inactive calls. The calls were made as follows, unless noted: active = hit-call score of the fitted dose curve at least 0.9, where 1 is the maximum; inactive = score below 0.9.

How the values were obtained:
[1] = read-out: Monocyte Chemoattractant Protein-1 (MCP1), CCL2 (gene 6347); assay: BSK_LPS_MCP1: BioMAP Diversity Plus: LPS Assay for Monocyte Chemoattractant Protein-1 (MCP1) Biomarker Activity (AID 2283081); details: primary human HUVEC with PBMC; actives raise or lower the signal;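 as to AC50: secreted MCP-1 protein quantified by ELISA in culture supernatant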
Outline: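 ELISA read-out of MCP-1 after 24 h chemical dosing of a human umbilical vein endothelial cell/peripheral blood mononuclear cell co-culture stimulated with LPS. Gain or loss of signal fitted relative to DMSO controls.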

[2] = BSK_LPS_PGE2: BioMAP Diversity Plus: LPS Assay for Prostaglandin E2 (PGE2) Biomarker Activity (AID 2283082); details: primary human HUVEC with PBMC; actives raise or lower the signal;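 as to AC50: secreted prostaglandin E2 measured by ELISA in LPS-stimulated co-culture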
Outline: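 PGE2 release measured by ELISA in an LPS-activated co-culture of human umbilical vein endothelial cells and peripheral blood mononuclear cells, read at 24 h post-dosing. DMSO served as baseline for bidirectional curve fitting.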

[3] = read-out: Macrophage colony-stimulating factor (MCSF), CSF1 (gene 1435); assay: BSK_LPS_MCSF: BioMAP Diversity Plus: LPS Assay for Macrophage colony-stimulating factor (MCSF) Biomarker Activity (AID 2283083); details: primary human HUVEC with PBMC; actives raise or lower the signal
Outline: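 HUVEC + PBMC co-culture (human primary), 24 h post-dose; M-CSF by ELISA; gain/loss of signal fitted bidirectionally vs DMSO baseline.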

[4] = read-out: Tissue Factor, F3 (gene 2152); assay: BSK_LPS_TissueFactor: BioMAP Diversity Plus: LPS Assay for Tissue Factor Biomarker Activity (AID 2283084); details: primary human HUVEC with PBMC; actives raise or lower the signal
Outline: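 HUVEC/PBMC co-culture, LPS-activated; CD142 ELISA read 24 h post-dose; bidirectional curve fit vs DMSO negative control.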

[5] = read-out: Tumor necrosis factor (Homo sapiens) (UniProt P01375); assay: BSK_LPS_TNFa: BioMAP Diversity Plus: LPS Assay for Tumour Necrosis Factor alpha (TNFa) Biomarker Activity (AID 2283085); details: primary human HUVEC with PBMC; actives raise or lower the signal;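 as to AC50: TNFa protein level quantified by ELISA in the co-culture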
Outline: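 TNFa was quantified by ELISA in LPS-activated co-cultures of human endothelial cells and PBMC, 24 h post-dosing. Both increases and decreases versus DMSO were fitted.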

[6] = read-out: Vascular cell adhesion molecule 1 (VCAM1), VCAM1 (gene 7412); assay: BSK_LPS_VCAM1: BioMAP Diversity Plus: LPS Assay for Vascular cell adhesion molecule 1 (VCAM1) Biomarker Activity (AID 2283086); details: primary human HUVEC with PBMC; actives raise or lower the signal
Outline: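 VCAM-1 quantified by ELISA in an LPS-activated co-culture of human endothelial cells and peripheral blood mononuclear cells, read 24 h post-treatment. Fitted in both directions versus DMSO; parallel SRB staining flags overt cytotoxicity.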

CD38, CD38 (gene 952) = assay: BSK_SAg_CD38: BioMAP Diversity Plus: SAg Assay for CD38 Biomarker Activity (AID 2283087); details: primary human HUVEC with PBMC; actives raise or lower the signal
Outline: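 CD38 quantified by ELISA (fluorescence) in a superantigen-activated endothelial cell–PBMC co-culture at 24 h post-dose. Activity fitted in both directions relative to DMSO; parallel SRB and Alamar Blue cytotoxicity read-outs.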

CD40, CD40 (gene 958) = assay: BSK_SAg_CD40: BioMAP Diversity Plus: SAg Assay for CD40 Biomarker Activity (AID 2283088); details: primary human HUVEC with PBMC; actives raise or lower the signal
Outline: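 HUVEC/PBMC co-culture, 24 h post-dose; CD40 by ELISA, fluorescence intensity; bidirectional fit vs DMSO negative control.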

CD69, CD69 (gene 969) = assay: BSK_SAg_CD69: BioMAP Diversity Plus: SAg Assay for CD69 Biomarker Activity (AID 2283089); details: primary human HUVEC with PBMC; actives raise or lower the signal;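 as to AC50: cell surface CD69 protein quantified by ELISA with fluorescence detection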
Outline: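 Values derive from bidirectional fitting relative to DMSO vehicle. Cells: umbilical vein endothelium plus peripheral blood mononuclear cells, treated 24 h before fluorescent ELISA for CD69.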

[7] = read-out: Monocyte Chemoattractant Protein-1 (MCP1), CCL2 (gene 6347); assay: BSK_SAg_MCP1: BioMAP Diversity Plus: SAg Assay for Monocyte Chemoattractant Protein-1 (MCP1) Biomarker Activity (AID 2283090); details: primary human HUVEC with PBMC; actives raise or lower the signal
Outline: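 Values derive from bidirectional fitting of ELISA-measured MCP1 against DMSO controls. Readings were taken 24 h after dosing human vascular endothelial cells co-cultured with peripheral blood mononuclear cells under superantigen stimulation.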

[8] = read-out: E-selectin (Homo sapiens) (UniProt P16581); assay: BSK_SAg_Eselectin: BioMAP Diversity Plus: SAg Assay for Eselectin Biomarker Activity (AID 2283091); details: primary human HUVEC with PBMC; actives raise or lower the signal
Outline: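 E-selectin ELISA readout at 24 h post-dosing in human umbilical vein endothelial cell/PBMC co-culture; gain or loss of signal fitted relative to DMSO baseline.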

[9] = read-out: Monokine induced gamma interferon (MIG), CXCL9 (gene 4283); assay: BSK_SAg_MIG: BioMAP Diversity Plus: SAg Assay for Monokine induced gamma interferon (MIG) Biomarker Activity (AID 2283092); details: primary human HUVEC with PBMC; actives raise or lower the signal
Outline: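 Values reflect bidirectional fitting of ELISA-measured MIG against DMSO vehicle, taken 24 h after dosing of a co-culture of human umbilical vein endothelial cells and peripheral blood mononuclear cells.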

[10] = read-out: Interleukin-8 (IL8), CXCL8 (gene 3576); assay: BSK_SAg_IL8: BioMAP Diversity Plus: SAg Assay for Interleukin-8 (IL8) Biomarker Activity (AID 2283094); details: primary human HUVEC with PBMC; actives raise or lower the signal
Outline: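 ELISA readout of IL-8 from a superantigen-activated endothelial/PBMC primary human co-culture, taken 24 h post-dosing and fitted in both directions against DMSO; parallel SRB total-protein staining flags overt cytotoxicity.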

[11] = BSK_SAg_Proliferation: Cell Proliferation Assessment in the BioMAP Diversity Plus: SAg Assay (AID 2283095); details: primary human HUVEC with PBMC;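 also: relative cell number as total protein by SRB absorbance in sub-confluent culture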
Outline: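 Relative cell number in the endothelial cell/PBMC co-culture was quantified at 96 h by SRB staining (0.1% SRB, 10% TCA fixation, read at 560 nm). Curves were fitted in both directions relative to DMSO baseline.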

[12] = BSK_SAg_SRB: Viability Assessment in the BioMAP Diversity Plus: SAg Assay (AID 2283096); details: primary human HUVEC with PBMC;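 also: cells read one day after compound addition; hits may be either gain or loss of signal compared with DMSO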
Outline: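 This overt-cytotoxicity endpoint quantifies protein in human endothelial/PBMC co-cultures at 24 h using SRB absorbance (560 nm) after trichloroacetic acid fixation. Values reflect signal change from the DMSO negative control, fitted bidirectionally.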

[13] = target: human CYP2C9, CYP2C9 (gene 1559) (UniProt P11712); assay: NVS_ADME_hCYP2C9: NovaScreen (NVS) CYP450-related Enzyme Activity (ADME) Assay for human CYP2C9 (AID 2283108; active = hit-call score of the fitted dose curve at least 0.9, where 1 is the maximum)
Outline: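 Cell-free assay of recombinant human CYP2C9 produced in Sf9 cells, with enzyme activity read by fluorescence intensity 0.75 h after compound addition. Loss of signal versus an acetonitrile negative control indicates inhibition. Primary screen used 10 uM in duplicate; actives were retested in concentration series.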

[14] = BSK_SAg_PBMCCytotoxicity: PBMC Cytotoxicity Assessment in the BioMAP Diversity Plus: SAg Assay (AID 2283093); details: primary human HUVEC with PBMC;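 also: PBMC viability measured as Alamar Blue reduction fluorescence at 546/580 nm; fitted both ways against DMSO so a hit may be loss or gain of signal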
Outline: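 Alamar Blue reduction (6 h, 546/580 nm) reports PBMC cytotoxicity after 90 h superantigen activation (SEB, TSST-1; 20 ng/mL final each) with 1 h compound pre-treatment. Gain or loss of signal fitted versus DMSO.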

Measured: AC50

E-selectin (Homo sapiens), sequence (P16581 whole entry, looked up): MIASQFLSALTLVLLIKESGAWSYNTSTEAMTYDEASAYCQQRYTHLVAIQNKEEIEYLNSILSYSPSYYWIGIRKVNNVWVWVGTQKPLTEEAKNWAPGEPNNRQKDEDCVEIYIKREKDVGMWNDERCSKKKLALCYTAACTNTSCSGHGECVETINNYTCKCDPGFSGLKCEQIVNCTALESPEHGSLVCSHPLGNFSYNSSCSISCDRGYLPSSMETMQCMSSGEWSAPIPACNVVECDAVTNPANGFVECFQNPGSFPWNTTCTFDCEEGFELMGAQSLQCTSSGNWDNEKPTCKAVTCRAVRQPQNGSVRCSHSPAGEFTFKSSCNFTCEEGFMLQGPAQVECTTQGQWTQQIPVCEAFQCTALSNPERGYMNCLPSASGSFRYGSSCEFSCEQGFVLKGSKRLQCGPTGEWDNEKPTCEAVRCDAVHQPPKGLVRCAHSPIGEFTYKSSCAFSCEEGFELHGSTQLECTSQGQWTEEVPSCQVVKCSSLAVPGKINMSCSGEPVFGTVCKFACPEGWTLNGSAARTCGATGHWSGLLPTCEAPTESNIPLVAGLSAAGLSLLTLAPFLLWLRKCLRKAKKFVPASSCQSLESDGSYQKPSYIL
Tumor necrosis factor (Homo sapiens), sequence (P01375 whole entry, looked up): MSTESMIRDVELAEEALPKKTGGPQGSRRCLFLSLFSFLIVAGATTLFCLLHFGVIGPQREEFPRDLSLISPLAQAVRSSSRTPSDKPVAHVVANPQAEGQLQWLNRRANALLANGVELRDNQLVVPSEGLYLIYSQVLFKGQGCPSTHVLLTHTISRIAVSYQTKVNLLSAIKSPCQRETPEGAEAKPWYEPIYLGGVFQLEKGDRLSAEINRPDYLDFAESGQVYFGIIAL
human CYP2C9, CYP2C9 (gene 1559), sequence (P11712 whole entry, looked up): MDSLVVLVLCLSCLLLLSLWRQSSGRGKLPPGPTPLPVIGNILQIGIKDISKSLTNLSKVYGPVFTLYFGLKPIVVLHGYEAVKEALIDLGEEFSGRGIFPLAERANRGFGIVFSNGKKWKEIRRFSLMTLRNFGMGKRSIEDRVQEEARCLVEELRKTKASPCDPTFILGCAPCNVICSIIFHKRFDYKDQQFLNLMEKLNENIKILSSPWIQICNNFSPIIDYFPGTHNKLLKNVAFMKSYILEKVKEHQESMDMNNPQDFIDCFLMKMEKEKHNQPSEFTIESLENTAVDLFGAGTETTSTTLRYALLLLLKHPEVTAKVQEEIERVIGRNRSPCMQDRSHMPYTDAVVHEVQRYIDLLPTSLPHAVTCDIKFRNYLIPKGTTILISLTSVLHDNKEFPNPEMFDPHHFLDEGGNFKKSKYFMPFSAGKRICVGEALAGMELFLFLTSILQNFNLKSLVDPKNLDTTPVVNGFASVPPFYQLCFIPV

C=CCOC(=O)CCC1CCCCC1
inactive: [1] | [2] | [3] | [4] | [5] | [6] | CD38, CD38 (gene 952) | CD40, CD40 (gene 958) | CD69, CD69 (gene 969) | [7] | [8] | [9] | [10] | [11] | [12]
active: [4] 1.01 µM

CCCCCCCCCCCCCCCCCC(=O)OCC(CC)CCCC (configuration not stated)
not listed: [3] | [13] | [14]
inactive: all other assays above

CCCCC/C=C/C=C/C=O
active: [1] 33.5 µM | [2] 25.3 µM | [3] 33.2 µM | [4] 31.9 µM | [5] 30.8 µM | [6] 30 µM | CD40, CD40 (gene 958) 20 µM | CD69, CD69 (gene 969) 30 µM | [7] 31.2 µM | [8] 28.3 µM | [9] 35.6 µM | [10] 20 µM | [11] 14.2 µM | [12] 31.5 µM

CCCCC(CC)COC(=O)/C=C\C(=O)OCC(CC)CCCC (configuration not stated)
active: [6] 11.9 µM | [11] 20 µM
not listed: CD38, CD38 (gene 952) | [13] | [14]
inactive: all other assays above

CCn1c2ccccc2c2cc(N)ccc21
active: [1] 1.24 µM | [2] 5.42 µM | [3] 7.37 µM | CD38, CD38 (gene 952) 4.91 µM | CD40, CD40 (gene 958) 6.33 µM | CD69, CD69 (gene 969) 4.02 µM | [7] 1.85 µM | [10] 0.0208 µM | [13] 0.405 µM
inactive: [4] | [5] | [6] | [8] | [9] | [11] | [12]

Cc1ccc(Nc2ccc(O)c3c2C(=O)c2ccccc2C3=O)cc1
active: [2] 1.06 µM | [5] 0.435 µM
not listed: [3] | CD38, CD38 (gene 952) | [13] | [14]
inactive: all other assays above

O=C(O)C[C@H](O)C[C@H](O)/C=C/c1c(C2CC2)nc2ccccc2c1-c1ccc(F)cc1
active: [5] 3.17 µM | CD40, CD40 (gene 958) 0.216 µM | CD69, CD69 (gene 969) 0.109 µM | [8] 0.00197 µM | [10] 0.0041 µM | [11] 0.756 µM | [12] 0.104 µM
not listed: [3] | [13] | [14]
inactive: all other assays above

O=P(c1ccccc1)(c1ccccc1)c1ccccc1
active: [13] 3.19 µM
not listed: [3] | CD38, CD38 (gene 952)
inactive: all other assays above

C=C[Si](OCC)(OCC)OCC
not listed: CD38, CD38 (gene 952) | [13]
inactive: all other assays above

O=C(O)c1ccc([N+](=O)[O-])cc1
not listed: [3] | [13] | [14]
inactive: all other assays above

C[C@H]1C[C@@H]2[C@H]([C@@H](O)C[C@@]3(C)[C@H]2CC[C@]3(O)C(=O)CO)[C@@]2(C)C=CC(=O)C=C12
active: [4] 6.44 µM | [5] 4.93 µM and 3.97 µM | [8] 3.1 µM and 1.1 µM | [10] 4.3 µM and 1.37 µM | [11] 2.49 µM and 6.67 µM
inactive: [1] | [2] | [4] | [6] | CD40, CD40 (gene 958) | CD69, CD69 (gene 969) | [7] | [9] | [12]

CN(CCOc1ccc(CC2SC(=O)NC2=O)cc1)c1ccccn1 (configuration not stated)
active: [2] 0.121 µM | [4] 24.9 µM | CD40, CD40 (gene 958) 20 µM | CD69, CD69 (gene 969) 20 µM | [7] 20 µM | [8] 20 µM | [10] 20 µM | [11] 20 µM
inactive: [1] | [5] | [6] | [9] | [12]
